# Measurements published in PubChem BioAssay.
# Active and inactive are the calls of the source. Unless noted, no stated cut-off is given here; in the data, active means inhibition above about 80%; inactive means the rest. Non-standard residues stand in square brackets, D forms with d. Residues, ends and D or L forms follow the SMILES beside them. Dolaproine = CO[C@@H]([C@@H]1CCCN1)[C@@H](C)C(=O)O; Dil = CC[C@H](C)[C@H](NC)[C@@H](CC(=O)O)OC; NMeV = CN[C@H](C(=O)O)C(C)C
# Columns and labels:
# [1] = growth inhibition, single agent or in combination, cell-based, chromothripsis tumors, cisplatin or BGB combos (AID 1671449); conditions: LFS_MB_P medulloblastoma cells;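 further: cells exposed for 96 hours; 0% = vehicle DMSO and 100% = killing by high DMSO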
# [2] = growth inhibition, single agent and combos, cell-based, chromothripsis tumors, cisplatin or BGB combos (AID 1671450); conditions: HDN33 neuroblastoma cells, stronger effect = higher value;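 further: cells exposed to compound for four days; 0% = vehicle DMSO and 100% = cell killing by high DMSO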
# [3] = growth inhibition, single agents and combos, ICB984, cell-based, cisplatin or BGB combos, synergistic combos for chromothripsis tumors (AID 1671451; call rule not given here;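 further: cells exposed for 96 hours before readout; 0% = vehicle DMSO and 100% = killing by high DMSO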); conditions: ICB984 medulloblastoma cells, drug combinations, stronger effect = higher value
# [4] = growth inhibition, single agents and combos, LFS_MB_1R, cell-based, cisplatin or BGB combos, synergistic combos for chromothripsis tumors (AID 1671452); conditions: LFS_MB_1R medulloblastoma cells, stronger effect = higher value;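 further: cells exposed for 96 hours before readout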
# [5] = growth inhibition, single agents and combos, HTB85, cell-based, BGB or cisplatin IC20 combos, synergistic combos for chromothripsis tumors (AID 1671453); conditions: HTB85 osteosarcoma cells, drug combinations, stronger effect = higher value;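 further: cells exposed for 96 hours before readout; 0% = vehicle DMSO and 100% = high DMSO killing control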
# [6] = growth inhibition, single agents and combos, CRL2098, cell-based, BGB or cisplatin IC20 combos, synergistic combos for chromothripsis tumors (AID 1671454); conditions: CRL2098 osteosarcoma cells, drug combinations, stronger effect = higher value;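 further: cells exposed for 96 h before readout; 0% = vehicle DMSO and 100% = killing by high DMSO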
# [7] = growth inhibition, single agents and combos, HD-MB03, cell-based, BGB or cisplatin IC20 combos, synergistic combos for chromothripsis tumors (AID 1671455; in the data active means inhibition above about 83%;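 further: 0% = vehicle DMSO and 100% = high DMSO as cytotoxic control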); conditions: HD-MB03 medulloblastoma cells, stronger effect = higher value
# [8] = growth inhibition, single agents and combos, UWB1.289, cell-based, BGB or cisplatin combos, synergistic combos for chromothripsis tumors (AID 1671456); conditions: UWB1.289 ovarian carcinoma cells, stronger effect = higher value;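 further: cells exposed to compound for four days; 0% = vehicle DMSO and 100% = killing by high DMSO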
# [9] = growth inhibition, single agents and combos, LFS_MB_2R, cell-based, cisplatin combos, synergistic combos for chromothripsis tumors (AID 1671457); conditions: LFS_MB_2R medulloblastoma cells, stronger effect = higher value;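 further: cells exposed to compound for four days before readout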
# [10] = growth inhibition, MDA-MB-436, cell-based, BGB or cisplatin combos, synergistic combos for chromothripsis tumors (AID 1671458; call rule not given here;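 further: cells exposed for 96 hours; 0% = vehicle DMSO and 100% = killing by high DMSO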); conditions: MDA-MB-436 breast carcinoma growth inhibition, drug combinations, stronger effect = higher value
# [11] = UWB1.289_BRCA1 ovarian cancer growth, cell-based, BGB or cisplatin combinations (AID 1671459); conditions: UWB1.289 BRCA1 ovarian carcinoma, drug combinations, stronger effect = higher value
# [12] = drug combination toxicity in non-malignant astrocytes – cell-based, BGB or cisplatin IC20 combos, cytotoxicity control for chromothriptic childhood tumor combination screen (AID 1671460); conditions: Human astrocytes, viability inhibition, drug combinations, at 0.5 µM, stronger effect = higher value;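 further: cells exposed to compounds for 96 hours before viability readout; 0% = vehicle and 100% = killing control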
# [13] = BT084 cell growth, single and combined drugs, ICGC_MB145, cisplatin and BGB IC40 combos (AID 1671461); conditions: BT084 medulloblastoma cells, drug combinations, stronger effect = higher value;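 further: cells exposed to drugs for 96 hours; 0% = vehicle DMSO and 100% = high DMSO full killing control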
# [14] = RCMB18 cell growth, single agent and combined, cisplatin and BGB IC40 combos (AID 1671462); conditions: RCMB18 medulloblastoma cells, stronger effect = higher value;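 further: cells exposed to compound for four days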
# [15] = CRL1545 cell growth, single agent and combined, cisplatin and BGB IC20 combos (AID 1671464); conditions: CRL1545 osteosarcoma cells, stronger effect = higher value;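 further: cells exposed to compound for 96 hours before readout; 0% = vehicle DMSO and 100% = high DMSO killing control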
# [16] = galactose survival enhancers in mitochondrial complex I cybrids – cell-based, galactose medium, ATP luminescence, primary screen (AID 1645843;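 active means z-score of at least 1.8 in each of two replicates, scored against plate mean and spread of sample wells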;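 further: positive z means more ATP and so rescue of galactose-driven cybrid death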); conditions: complex I mutant cybrid cells, 72 h, stronger effect = higher value
# [17] = measured here: combination with BGB IC40, at 0.05 µM
# [18] = measured here: with BGB IC20 combination, at 0.5 µM
# [19] = measured here: with cisplatin IC20 combination, at 0.5 µM
# [20] = measured here: combination with cisplatin, at 0.5 µM
# [21] = measured here: combination with cisplatin, at 5 µM
structure (smiles),measurement,setting,value
CC[C@H](C)[C@@H]([C@@H](CC(=O)N1CCC[C@H]1[C@H](OC)[C@@H](C)C(=O)N[C@@H](Cc1ccccc1)C(=O)O)OC)N(C)C(=O)[C@@H](NC(=O)[C@@H](NC)C(C)C)C(C)C (H-[NMeV]V[Dil][Dolaproine]F-OH),inhibition,"[1]; at 0.5 µM, stronger effect = higher value",-34.4% (inactive)
same,inhibition,"[1]; measured here: combination with BGB IC20, at 0.005 µM",-15%
same,inhibition,"[1]; measured here: combination with BGB IC40, at 0.005 µM",-52.5%
same,inhibition,[1]; [17],-31.6%
same,inhibition,"[1]; measured here: combination with cisplatin, at 0.5 µM, stronger effect = higher value",-31.7%
same,inhibition,"[1]; measured here: combination with cisplatin, at 5 µM, stronger effect = higher value",13.5%
same,inhibition,"[2]; BGB combo, at 5 µM",68.3%
same,inhibition,[2]; at 0.5 µM,71.4% (inactive)
same,inhibition,"[2]; cisplatin combo, at 5 µM",69.6%
same,inhibition,[2]; [18],62.6%
same,inhibition,[2]; [19],60.4%
same,inhibition,"[2]; single agent, at 5 µM",96.5%
same,inhibition,"[3]; BGB IC20 combo, at 0.005 µM",-18.1%
same,inhibition,"[3]; BGB IC40 combo, at 0.005 µM",-4.8%
same,inhibition,"[3]; BGB IC40 combo, at 0.05 µM",21.2%
same,inhibition,[3]; at 0.5 µM,-6.87% (inactive)
same,inhibition,"[3]; cisplatin combo, at 0.05 µM",17.4%
same,inhibition,"[3]; cisplatin combo, at 0.5 µM",-3.43%
same,inhibition,"[3]; cisplatin combo, at 5 µM",-11.7%
same,inhibition,"[3]; measured here: 5 uM single agent, at 5 µM",-7.94%
same,inhibition,[4]; at 0.5 µM,-16.4% (inactive)
same,inhibition,[4]; [17],-34.7%
same,inhibition,[4]; [20],-7.82%
same,inhibition,[4]; [21],15.8%
same,inhibition,[5]; at 0.5 µM,55.8% (inactive)
same,inhibition,"[5]; measured here: with BGB IC20, at 0.5 µM",69.6%
same,inhibition,"[5]; measured here: with BGB IC20, at 5 µM",59.7%
same,inhibition,"[5]; measured here: with cisplatin IC20, at 0.5 µM",20.4%
same,inhibition,"[5]; measured here: with cisplatin IC20, at 5 µM",67.1%
same,inhibition,"[5]; single agent, at 5 µM",86.4%
same,inhibition,[6]; at 0.5 µM,35% (inactive)
same,inhibition,"[6]; measured here: combination with BGB at IC20, at 0.5 µM",36.6%
same,inhibition,"[6]; measured here: combination with cisplatin at IC20, at 0.5 µM",9.03%
same,inhibition,[7]; at 0.5 µM,43.8% (inactive)
same,inhibition,"[7]; measured here: combo with BGB at IC20, at 0.5 µM",44.1%
same,inhibition,"[7]; measured here: combo with cisplatin at IC20, at 0.5 µM",39.9%
same,inhibition,[8]; at 0.5 µM,20.2% (inactive)
same,inhibition,"[8]; measured here: inhibition with BGB combination, at 0.05 µM",-13%
same,inhibition,"[8]; measured here: inhibition with cisplatin combination, at 0.05 µM",-3.2%
same,inhibition,[9]; at 0.5 µM,-9.71% (inactive)
same,inhibition,[9]; [20],-31.2%
same,inhibition,[9]; [21],-10.7%
same,inhibition,[10]; at 0.5 µM,50.1% (inactive)
same,inhibition,"[10]; measured here: BGB combination, at 0.5 µM",39.8%
same,inhibition,"[10]; measured here: BGB combination, at 5 µM",58%
same,inhibition,"[10]; measured here: cisplatin combination, at 0.5 µM",45.4%
same,inhibition,"[10]; measured here: cisplatin combination, at 5 µM",73.6%
same,inhibition,"[11]; BGB combination, concentration series, at 5 µM",49.3%
same,inhibition,[11]; at 0.5 µM,26.4% (inactive)
same,inhibition,"[11]; cisplatin combination, concentration series, at 5 µM",53.2%
same,inhibition,[12],31.9% (inactive)
same,inhibition,[12]; measured here: combo with BGB IC20,39.5%
same,inhibition,[12]; measured here: combo with cisplatin IC20,19.9%
same,inhibition,[13]; at 0.5 µM,7.92% (inactive)
same,inhibition,"[13]; cisplatin combination, at 0.5 µM",-4.86%
same,inhibition,"[13]; cisplatin combination, at 5 µM",-10.9%
same,inhibition,"[13]; measured here: BGB IC40 combination 0.05 uM, at 0.05 µM",-19.9%
same,inhibition,"[13]; single agent, at 5 µM",67.2%
same,inhibition,[14]; at 0.5 µM,-11.8% (inactive)
same,inhibition,"[14]; cisplatin combo, at 5 µM",17%
same,inhibition,"[14]; measured here: BGB IC40 combination, at 0.05 µM",-3.82%
same,inhibition,[14]; [20],-17.8%
same,inhibition,"[14]; single agent, at 5 µM",17.3%
same,inhibition,[15]; at 0.5 µM,42.9% (inactive)
same,inhibition,[15]; [18],47.9%
same,inhibition,[15]; [19],39.4%
same,inhibition,"[15]; single agent, at 0.05 µM",-9.33%
same,inhibition,"[15]; single agent, at 5 µM",84.4%
Cc1cc2c(=O)n(Cc3nc4ccccc4[nH]3)cnc2s1,z-score,[16],-0.615 (inactive)
